Laboratory results as given in publication PMC7862700, “An all-to-all approach to the identification of sequence-specific readers for epigenetic DNA modifications on cytosine”.

Key:
Test in all cases: DAPPL (digital affinity profiling via proximity ligation, sequencing); 10 mM Tris-HCl pH 7.5, 50 mM NaCl, 1 mM DTT, 4% glycerol, room temperature, 30 min; GST-TFs on glutathione beads, 16-mer random dsDNA library, 0.1% formaldehyde crosslink after washing; high values mean tight binding
Details in all cases: protein: recombinant; tags: N-terminal GST; dsDNA, one strand shown
[1] = biological target: T1, FLI1 (Homo sapiens, UniProt Q01543 1-452)
T1 sequence: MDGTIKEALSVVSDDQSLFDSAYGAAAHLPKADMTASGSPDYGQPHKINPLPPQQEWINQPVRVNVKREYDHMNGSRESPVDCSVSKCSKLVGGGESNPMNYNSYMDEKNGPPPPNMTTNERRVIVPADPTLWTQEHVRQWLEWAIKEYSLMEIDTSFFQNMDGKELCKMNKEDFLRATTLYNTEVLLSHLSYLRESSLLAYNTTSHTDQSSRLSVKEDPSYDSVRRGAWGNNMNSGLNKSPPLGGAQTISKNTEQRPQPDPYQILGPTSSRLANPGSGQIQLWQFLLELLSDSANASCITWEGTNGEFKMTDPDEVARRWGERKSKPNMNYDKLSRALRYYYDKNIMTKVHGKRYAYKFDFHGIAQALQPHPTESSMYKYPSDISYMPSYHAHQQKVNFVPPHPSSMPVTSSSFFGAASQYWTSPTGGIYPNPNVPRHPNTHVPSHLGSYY
Summary of the method: (§1)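 Human transcription factors fused to GST were expressed in yeast, captured on glutathione beads, given DNA barcodes and pooled with a GST-only negative control. Pools were incubated with 200 nmole of a 16-mer random double-stranded DNA library in Tris/NaCl/DTT/glycerol buffer at room temperature for 30 min. They were then washed, crosslinked with 0.1% formaldehyde, proximity-ligated (BsaI/T4 ligase, 1 h, 37 °C), PCR-amplified and sequenced on an Illumina NextSeq500. Binding signal is each 6-mer's read frequency for a factor divided by its frequency for the GST control.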

[2] = biological target: T2, ELK1 (Homo sapiens, UniProt P19419 1-428)
T2 sequence: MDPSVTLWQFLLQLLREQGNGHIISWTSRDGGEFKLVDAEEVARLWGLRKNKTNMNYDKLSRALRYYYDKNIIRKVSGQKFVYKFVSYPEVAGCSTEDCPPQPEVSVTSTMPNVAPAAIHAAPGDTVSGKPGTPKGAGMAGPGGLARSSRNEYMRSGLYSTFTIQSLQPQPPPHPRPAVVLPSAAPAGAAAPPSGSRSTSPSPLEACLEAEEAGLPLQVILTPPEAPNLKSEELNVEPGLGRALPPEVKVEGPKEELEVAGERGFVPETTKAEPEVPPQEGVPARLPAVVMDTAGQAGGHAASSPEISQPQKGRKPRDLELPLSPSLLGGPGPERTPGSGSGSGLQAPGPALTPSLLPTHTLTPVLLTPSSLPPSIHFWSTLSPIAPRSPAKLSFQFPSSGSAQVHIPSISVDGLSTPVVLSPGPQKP
Summary of the method: as §1

[3] = biological target: T3, GABPA (Homo sapiens, UniProt Q06546 1-454)
T3 sequence: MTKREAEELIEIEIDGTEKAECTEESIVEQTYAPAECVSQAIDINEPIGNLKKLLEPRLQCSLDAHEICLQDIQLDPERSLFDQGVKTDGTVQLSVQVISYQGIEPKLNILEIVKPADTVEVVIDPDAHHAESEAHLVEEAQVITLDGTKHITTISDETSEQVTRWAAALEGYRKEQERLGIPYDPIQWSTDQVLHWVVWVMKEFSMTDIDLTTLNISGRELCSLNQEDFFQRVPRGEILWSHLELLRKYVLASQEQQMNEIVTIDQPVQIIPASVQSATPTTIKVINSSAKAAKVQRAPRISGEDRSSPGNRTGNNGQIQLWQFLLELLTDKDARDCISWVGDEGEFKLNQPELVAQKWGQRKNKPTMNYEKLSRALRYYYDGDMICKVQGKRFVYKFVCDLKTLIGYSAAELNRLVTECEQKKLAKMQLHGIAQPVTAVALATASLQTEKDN
Summary of the method: as §1

[4] = biological target: T4, ERG (Homo sapiens, UniProt P11308 1-479)
T4 sequence: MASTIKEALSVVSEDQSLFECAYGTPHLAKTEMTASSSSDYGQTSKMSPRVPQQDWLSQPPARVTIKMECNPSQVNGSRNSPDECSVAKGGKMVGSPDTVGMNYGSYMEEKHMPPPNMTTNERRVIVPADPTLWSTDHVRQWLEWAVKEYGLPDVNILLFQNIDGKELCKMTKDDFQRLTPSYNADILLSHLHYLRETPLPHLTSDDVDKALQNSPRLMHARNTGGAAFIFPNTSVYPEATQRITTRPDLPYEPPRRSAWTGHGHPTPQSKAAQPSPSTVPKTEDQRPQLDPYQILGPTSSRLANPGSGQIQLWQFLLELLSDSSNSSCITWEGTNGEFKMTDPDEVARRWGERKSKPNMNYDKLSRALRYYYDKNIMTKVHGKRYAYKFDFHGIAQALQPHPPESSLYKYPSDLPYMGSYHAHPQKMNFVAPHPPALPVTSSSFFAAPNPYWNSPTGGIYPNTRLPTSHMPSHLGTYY
Summary of the method: as §1

[5] = biological target: ELF1 (Homo sapiens, UniProt P32519 1-619)
Summary of the method: as §1

[6] = biological target: T5, EHF (Homo sapiens, UniProt Q9NZC4 1-300)
T5 sequence: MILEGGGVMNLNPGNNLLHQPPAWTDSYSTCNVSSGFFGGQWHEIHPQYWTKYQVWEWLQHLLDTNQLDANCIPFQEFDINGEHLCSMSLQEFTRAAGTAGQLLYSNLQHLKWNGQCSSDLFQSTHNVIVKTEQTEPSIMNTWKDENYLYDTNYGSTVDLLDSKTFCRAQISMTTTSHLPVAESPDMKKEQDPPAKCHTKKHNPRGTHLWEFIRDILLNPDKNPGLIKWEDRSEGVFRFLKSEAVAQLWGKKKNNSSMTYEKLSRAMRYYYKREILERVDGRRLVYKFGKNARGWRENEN
Summary of the method: as §1

[7] = biological target: SPI1 (Homo sapiens, UniProt P17947 1-270)
Summary of the method: as §1

[8] = biological target: SPIB (Homo sapiens, UniProt Q01892 1-262)
Summary of the method: as §1

[9] = biological target: T6, ELK3 (Homo sapiens, UniProt P41970 1-407)
T6 sequence: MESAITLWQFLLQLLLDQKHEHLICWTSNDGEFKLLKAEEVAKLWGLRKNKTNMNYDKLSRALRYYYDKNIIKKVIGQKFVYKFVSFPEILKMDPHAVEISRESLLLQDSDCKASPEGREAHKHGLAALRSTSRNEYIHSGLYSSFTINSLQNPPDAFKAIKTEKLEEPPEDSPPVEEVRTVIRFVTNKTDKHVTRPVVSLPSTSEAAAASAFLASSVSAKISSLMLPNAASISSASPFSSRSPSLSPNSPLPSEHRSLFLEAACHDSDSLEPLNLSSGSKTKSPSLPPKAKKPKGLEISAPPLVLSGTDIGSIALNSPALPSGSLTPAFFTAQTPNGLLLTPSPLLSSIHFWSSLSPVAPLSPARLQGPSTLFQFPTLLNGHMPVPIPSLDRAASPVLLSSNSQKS
Summary of the method: as §1

Chain of SPIB (Q01892 whole entry): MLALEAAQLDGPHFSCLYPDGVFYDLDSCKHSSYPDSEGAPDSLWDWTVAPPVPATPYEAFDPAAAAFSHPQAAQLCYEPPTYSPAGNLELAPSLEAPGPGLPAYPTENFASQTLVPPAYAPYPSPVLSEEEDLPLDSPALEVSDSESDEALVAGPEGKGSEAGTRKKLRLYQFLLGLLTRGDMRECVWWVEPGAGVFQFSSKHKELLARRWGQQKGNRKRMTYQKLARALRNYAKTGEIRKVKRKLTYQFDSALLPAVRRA
Chain of ELF1 (P32519 whole entry): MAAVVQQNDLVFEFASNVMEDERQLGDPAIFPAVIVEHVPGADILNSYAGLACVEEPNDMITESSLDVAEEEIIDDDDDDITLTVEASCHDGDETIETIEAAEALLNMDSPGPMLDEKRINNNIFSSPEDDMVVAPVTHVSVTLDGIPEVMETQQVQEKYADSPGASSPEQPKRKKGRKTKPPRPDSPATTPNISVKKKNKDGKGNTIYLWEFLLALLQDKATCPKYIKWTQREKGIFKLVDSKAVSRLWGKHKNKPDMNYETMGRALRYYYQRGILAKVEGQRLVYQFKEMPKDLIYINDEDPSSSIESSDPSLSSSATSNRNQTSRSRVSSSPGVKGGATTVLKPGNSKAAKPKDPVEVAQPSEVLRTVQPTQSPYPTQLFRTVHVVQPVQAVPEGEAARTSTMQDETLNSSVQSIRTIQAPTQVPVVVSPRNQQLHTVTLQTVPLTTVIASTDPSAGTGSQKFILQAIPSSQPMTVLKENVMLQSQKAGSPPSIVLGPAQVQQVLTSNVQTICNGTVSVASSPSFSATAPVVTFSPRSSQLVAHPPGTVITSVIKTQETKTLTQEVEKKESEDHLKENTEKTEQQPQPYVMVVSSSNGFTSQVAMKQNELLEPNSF

Sequence | binding signal [1] | binding signal [2] | binding signal [3] | binding signal [4] | binding signal [5] | binding signal [6] | binding signal [7] | binding signal [8] | binding signal [9]
AAGAAT | 1.13 fold enrichment (6-mer frequency, TF over GST control) | 1.17 fold enrichment (6-mer frequency, TF over GST control) | 1.13 fold enrichment (6-mer frequency, TF over GST control) | 1.15 fold enrichment (6-mer frequency, TF over GST control) | 1.11 fold enrichment (6-mer frequency, TF over GST control) | 1.14 fold enrichment (6-mer frequency, TF over GST control) | 1.18 fold enrichment (6-mer frequency, TF over GST control) | 1.14 fold enrichment (6-mer frequency, TF over GST control) | 1.1 fold enrichment (6-mer frequency, TF over GST control)
ACGCCC | 1.22 fold enrichment (6-mer frequency, TF over GST control) | 1.21 fold enrichment (6-mer frequency, TF over GST control) | 1.25 fold enrichment (6-mer frequency, TF over GST control) | 1.11 fold enrichment (6-mer frequency, TF over GST control) | 1.21 fold enrichment (6-mer frequency, TF over GST control) | 1.18 fold enrichment (6-mer frequency, TF over GST control) | 1.11 fold enrichment (6-mer frequency, TF over GST control) | 1.14 fold enrichment (6-mer frequency, TF over GST control) | 1.11 fold enrichment (6-mer frequency, TF over GST control)
TATCCC | 1.63 fold enrichment (6-mer frequency, TF over GST control) | 1.65 fold enrichment (6-mer frequency, TF over GST control) | 1.53 fold enrichment (6-mer frequency, TF over GST control) | 1.58 fold enrichment (6-mer frequency, TF over GST control) | 1.57 fold enrichment (6-mer frequency, TF over GST control) | 1.52 fold enrichment (6-mer frequency, TF over GST control) | 1.36 fold enrichment (6-mer frequency, TF over GST control) | 1.54 fold enrichment (6-mer frequency, TF over GST control) | 1.56 fold enrichment (6-mer frequency, TF over GST control)
CACGCC | 1.12 fold enrichment (6-mer frequency, TF over GST control) | 1.25 fold enrichment (6-mer frequency, TF over GST control) | 1.27 fold enrichment (6-mer frequency, TF over GST control) | 1.29 fold enrichment (6-mer frequency, TF over GST control) | 1.26 fold enrichment (6-mer frequency, TF over GST control) | 1.18 fold enrichment (6-mer frequency, TF over GST control) | 1.2 fold enrichment (6-mer frequency, TF over GST control) | 1.15 fold enrichment (6-mer frequency, TF over GST control) | 1.22 fold enrichment (6-mer frequency, TF over GST control)
AAACTT | 1.27 fold enrichment (6-mer frequency, TF over GST control) | 1.22 fold enrichment (6-mer frequency, TF over GST control) | 1.31 fold enrichment (6-mer frequency, TF over GST control) | 1.24 fold enrichment (6-mer frequency, TF over GST control) | 1.24 fold enrichment (6-mer frequency, TF over GST control) | 1.31 fold enrichment (6-mer frequency, TF over GST control) | 1.24 fold enrichment (6-mer frequency, TF over GST control) | 1.25 fold enrichment (6-mer frequency, TF over GST control) | 1.3 fold enrichment (6-mer frequency, TF over GST control)
TTGCAA | 1.14 fold enrichment (6-mer frequency, TF over GST control) | 1.28 fold enrichment (6-mer frequency, TF over GST control) | 1.2 fold enrichment (6-mer frequency, TF over GST control) | 1.08 fold enrichment (6-mer frequency, TF over GST control) | 1.18 fold enrichment (6-mer frequency, TF over GST control) | 1.2 fold enrichment (6-mer frequency, TF over GST control) | 1.04 fold enrichment (6-mer frequency, TF over GST control) | 1.15 fold enrichment (6-mer frequency, TF over GST control) | 1.29 fold enrichment (6-mer frequency, TF over GST control)
GGAACT | 1.83 fold enrichment (6-mer frequency, TF over GST control) | 1.8 fold enrichment (6-mer frequency, TF over GST control) | 1.61 fold enrichment (6-mer frequency, TF over GST control) | 1.89 fold enrichment (6-mer frequency, TF over GST control) | 1.72 fold enrichment (6-mer frequency, TF over GST control) | 1.8 fold enrichment (6-mer frequency, TF over GST control) | 2.42 fold enrichment (6-mer frequency, TF over GST control) | 2.03 fold enrichment (6-mer frequency, TF over GST control) | 1.7 fold enrichment (6-mer frequency, TF over GST control)
TGGAAT | 1.36 fold enrichment (6-mer frequency, TF over GST control) | 1.21 fold enrichment (6-mer frequency, TF over GST control) | 1.3 fold enrichment (6-mer frequency, TF over GST control) | 1.25 fold enrichment (6-mer frequency, TF over GST control) | 1.22 fold enrichment (6-mer frequency, TF over GST control) | 1.19 fold enrichment (6-mer frequency, TF over GST control) | 1.25 fold enrichment (6-mer frequency, TF over GST control) | 1.21 fold enrichment (6-mer frequency, TF over GST control) | 1.25 fold enrichment (6-mer frequency, TF over GST control)
